Assay results: PubChem BioAssay (Tox21)
Records with an inconclusive call do not appear. A number with no mark means an inactive call. Activity calls are given as the source filed them. Calls come from the whole dose curve.

Experiment: qHTS assay for small molecule agonists of the antioxidant response element (ARE) signaling pathway - cell viability counter screen (AID 743203); note: nearly all actives have a fitted effect of over 55% in size
Conditions: ARE-bla HepG2 viability, CellTiter-Glo luminescence, 16 h; series mostly up to 73.3 µM
From the text: National Center for Advancing Translational Sciences [NCATS]
NIH Chemical Genomics Center [NCGC]
U.S. Environmental Protection Agency [EPA]
National Institutes of Environmental Health Sciences [NIEHS]
National Toxicology Program [NTP]
U.S. Food and Drug Administration [FDA]
Oxidative stress has been implicated in the pathogenesis of a variety of diseases ranging from cancer to neurodegeneration. The antioxidant response element (ARE) signaling pathway plays an important role in the amelioration of oxidative stress. The CellSensor ARE-bla HepG2 cell line (Invitrogen) can be used for analyzing the Nrf2/antioxidant response signaling pathway. Nrf2 (NF-E2-related factor 2) and Nrf1 are transcription factors that bind to AREs and activate these genes. The CellSensor ARE-bla Hep G2 cell line contains a beta-lactamase reporter gene under control of the Antioxidant Response Element (ARE) stably integrated into HepG2 cells. The activation of the report gene under culture conditions can be detected by fluorescence intensity. This cell line has been used to screen the Tox21 10K compound library to identify agonists that induce oxidative stress. The cytotoxicity of the Tox21 compound library against the ARE-bla cell line was tested in parallel by measuring the cell viability using CellTiter-Glo assay (Promega, Madison, WI) in the same wells.
Tox21 Assay Protocol Summary:
ARE-bla HepG2 cells were dispensed at 2,000 cells/5 ul/well in 1536-well white wall/solid bottom plates using a Multidrop Combi (ThermoFisher Scientific, Waltham, MA) dispenser. After the assay plates were incubated at 37C/5% CO2 for 5 hrs, 23 nL of compounds dissolved in DMSO, positive controls or DMSO only was transferred to the assay plate by a pintool work station (Kalypsys, San Diego, CA). The plates were incubated at 37C/5% CO2 for 16 hrs, followed by addition of 4 ul/well of CellTiter-Glo reagent into the assay plates using a Flying Reagent Dispenser (Aurora Discovery, San Diego, CA). After 30 min incubation at room temperature, the luminescence intensity in the assay plates was measured using a ViewLux (PerkinElmer, Shelton, CT) plate reader.
% is set by controls: 0 for no effect and ±100 for the full control effect.

Structure (SMILES) | outcome | viability change, negative = cytotoxic
COc1ccc(S(=O)(=O)N2c3ccc(Cl)cc3[C@@](O)(c3ccccc3Cl)[C@H]2C(=O)N2CCC[C@@H]2C(N)=O)cc1OC | inactive | –
O=C(OCC1(COC(=O)c2cccnc2)CCCC(COC(=O)c2cccnc2)(COC(=O)c2cccnc2)C1O)c1cccnc1 | inactive | –
O=C1c2ccccc2C(=O)N1CCl | inactive | –
COc1nccnc1NS(=O)(=O)c1ccc(N)cc1 | inactive | –
CCCCCCN | inactive | –
CCO[Si](CCCS)(OCC)OCC | inactive | –
CC(C)CCCC(C)(C)O | inactive | –
c1ccc2c(c1)ccc1c3ccccc3ccc21 | inactive | –
C=C(C)C(=O)OCCNC(C)(C)C | inactive | –
C=C(C)C(=O)OCCN(CC)CC | inactive | –
NCCN1CCOCC1 | inactive | –
CC(C)c1ccc2cc(C(C)C)ccc2c1 | inactive | –
CC(=O)NCc1c(I)c(NC(C)=O)c(I)c(C(=O)O)c1I | inactive | –
CCC(C)NC(N)=O (stereo not given) | inactive | –
Cc1ccc2ccc(Cl)cc2n1 | inactive | –
O=S(O)(O)=S | – | 2.86% [at 8.36 µM]
CC(C)C(=O)OCc1cccc(OC(=O)[C@@H]2N3C(=O)[C@@H](NC(=O)Cc4ccccc4)[C@H]3SC2(C)C)c1 | inactive | –
COCCOC(=O)C1=C(C)NC(C)=C(C(=O)OC(C)C)C1c1cccc([N+](=O)[O-])c1 (stereo not given) | inactive | –
CCN(C)C(=O)Oc1cccc([C@H](C)N(C)C)c1 | inactive | –
CCCCNc1ccc(C(=O)OCCN(C)C)cc1 | inactive | –

Structure (SMILES) | outcome | viability change, negative = cytotoxic
COP(=O)(OC)OC(c1ccc(Cl)cc1)P(=O)(OC)OC (stereo not given) | inactive | –
C#CC(C)N(C)C(=O)Nc1ccc(Cl)cc1 (stereo not given) | inactive | –
Nc1ccc([N+](=O)[O-])c(N)c1 | inactive | –
CC(COC(C)(C)C)OCCCO (stereo not given) | inactive | –
O=C(NCC(O)CO)c1c(I)c(C(=O)NCC(O)CO)c(I)c(N(CCO)C(=O)CO)c1I (stereo not given) | inactive | –
CCOC(=O)c1ccc(OC(=O)CCCCCN=C(N)N)cc1 | inactive | –
COc1cc2c(cc1OC)C(=O)CC2 | inactive | –
CC(C)CC(C)CC(C)CC(C)COC(=O)c1ccccc1C(=O)OCC(C)CC(C)CC(C)CC(C)C (stereo not given) | inactive | –
CC(C)NCC(O)COc1ccc(COCCOC(C)C)cc1 (stereo not given) | inactive | –
Oc1cn2c(n1)Nc1ccc(Cl)c(Cl)c1C2 | inactive | –
CN(C)C(=O)CNC(=O)Cc1ccccc1 | inactive | –
Nc1nnc(-c2cccc(Cl)c2Cl)c(N)n1 | inactive | –
CCCCCCCCC(=O)Cl | inactive | –
O=P(O)(O)OP(=O)(O)O | inactive | –
C=Cc1ccccn1 | inactive | –
BrCc1cccc(Oc2ccccc2)c1 | inactive | –
CC(C(=O)O)c1ccc2c(c1)CC(=O)c1ccccc1S2 (stereo not given) | inactive | –
O=C1CC(c2ccc(Cl)cc2)CC(=O)N1 | inactive | –
CC(C)OC(=O)CCCCC(=O)OC(C)C | inactive | –
N[C@@H](CCC(=O)N[C@@H](CS)C(=O)NCC(=O)O)C(=O)O | inactive | –
